In all, about 360,000 compounds went through this assay and about 3,900 (1.1%) were called active. This is one part of a sample in which actives are shown more often than they occur. Unmarked numbers belong to inactive results.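 The calls were made as follows: active = mean replicate inhibition score of at least 50 and every replicate individually at or above 50; inconclusive = only one of the two criteria met; inactive = mean below 50 and not all replicates reaching 50.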
experiment: blockers of JRFL envelope-mediated fusion – HeLa-JRFL effector, CEM21 target cells, luciferase, primary screen (AID 651610); details: HeLa-JRFL Env/CEM21 cell fusion, active compounds read high; at 16.7 µM unless noted;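 also: 0% = plate neutral controls and 100% = maraviroc near 300 nM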

SMILES	inhibition
Fc1ccc(N2N=C(c3cccs3)CC2c2ccco2)c(F)c1 (stereo not given)	55.9% [at 12.3 µM] (active)
CCCNC(=O)N(C)C[C@H]1Oc2ncc(C#Cc3ccncc3)cc2C(=O)N([C@@H](C)CO)C[C@@H]1C	0.597%
Cn1c(=O)c2c(nc(NCc3ccccc3)n2CC(N)=O)n(C)c1=O	-8.78% [at 12.3 µM]
O=C(Cc1ncc(C(F)(F)F)cc1Cl)Nc1cccc(Br)c1	-3.53% [at 12.3 µM]
COc1ccccc1S(=O)(=O)Nc1ccc2c(c1)C(=O)N(C)C[C@H](OC)[C@H](C)CN[C@H](C)CO2	-20.4%
C[C@@H]1CN([C@H](C)CO)C(=O)c2cccc(NC(=O)Nc3ccccc3)c2O[C@H]1CN(C)Cc1ccccc1	9.88%
CC(=O)c1ccc(S(=O)(=O)N2CCN(c3nc4c(C)c(C)ccc4cc3C#N)CC2)cc1	82.5% [at 12.3 µM] (active)
Cc1occc1C(=O)Nc1cccc(S(=O)(=O)N2CCOCC2)c1	-25.4% [at 12.3 µM]
COc1ccc2c3c(n(C)c2c1)[C@@H](CO)N(C(=O)Nc1cccc(F)c1)CC31CCN(Cc2nccs2)CC1	23.1%
Cc1cc(NC(=O)c2ccco2)c(=O)n(Cc2c(F)cccc2Cl)c1	-1.03% [at 12.3 µM]
CC(C)NC(=O)Nc1ccc2c(c1)CC(=O)N([C@H](C)CO)C[C@@H](C)[C@H](CN(C)S(=O)(=O)c1ccccc1)O2	2.93%
COc1cncc(-c2cnc3sc(NCCc4ccccn4)nn23)c1	61.5% [at 12.3 µM] (active)
C[C@@H]1CN([C@H](C)CO)C(=O)c2cc(C#CC3CCCC3)cnc2O[C@@H]1CN(C)C(=O)C1CCC1	-5.58%
CC(C)NC(=O)Nc1ccc2c(c1)C(=O)N([C@H](C)CO)C[C@H](C)[C@@H](CN(C)Cc1ccc(C(F)(F)F)cc1)OCCCC[C@@H](C)O2	76.6% [at 12.3 µM] (active)
C[C@@H]1CN([C@H](C)CO)C(=O)c2cc(NS(=O)(=O)c3ccccc3)ccc2O[C@H]1CN(C)C(=O)Nc1ccc2c(c1)OCO2	-19.2%
COc1cccc2c1C(=O)c1c(O)c3c(c(O)c1C2=O)CC(O)(C(C)=NNC(=O)c1ccc(Cl)c(Cl)c1)CC3OC1CC(N)C(O)C(C)O1 (stereo not given)	86% [at 12.3 µM] (active)
CCCNC(=O)N1C[C@@H](O)COC[C@@H]2O[C@H](CC(=O)N3CCN(C)CC3)CC[C@H]21	-4.93%
O=C(CNS(=O)(=O)c1cccc(C(F)(F)F)c1)Nc1ccccc1F	-11.7% [at 12.3 µM]
Cc1ccc(S(=O)(=O)N(C)C[C@H]2Oc3ccc(NS(C)(=O)=O)cc3CC(=O)N([C@@H](C)CO)C[C@H]2C)cc1	-22.8%
COc1ccc([Si](C)(C)[C@@H]2[C@@H](CCO)O[C@]3(C(=O)N(Cc4cccc(N5CCCCC5=O)c4)c4ccccc43)[C@H]2C)cc1	-10.1%
CC(C)c1cn(CC[C@@H]2CC[C@@H](NC(=O)C3CC3)[C@H](CO)O2)nn1	7.45%
Cc1ccc(S(=O)(=O)N2C[C@@H]3CCCC[C@@H]3[C@@H](C)[C@H]2c2cn(Cc3ccccc3)c3ccc(F)cc23)cc1	77% [at 12.3 µM] (active)
CS(=O)(=O)Nc1ccc2c(c1)[C@H]1C[C@H](CC(=O)NCc3ccc(Cl)cc3)O[C@@H](CO)[C@H]1O2	-3.71%
O=C(c1ccc(S(=O)(=O)N2CCCC2)cc1)N1CCN(c2ccccc2F)CC1	-21.7% [at 12.3 µM]

SMILES	inhibition
CC(=O)Nc1ccc(C=Cc2ccc([N+](=O)[O-])cc2)cc1	-56.5% [at 12.3 µM]
C[C@@H]1CCCCO[C@@H](CN(C)C(=O)CCC(F)(F)F)[C@H](C)CN([C@@H](C)CO)C(=O)c2cc(NC(=O)CCCN(C)C)ccc2O1	-15.3%
CO[C@@H]1CN(C)C(=O)c2cc(NC(=O)c3ccc(F)cc3)ccc2OC[C@H](C)NC[C@@H]1C	-6.15%
C[C@@H]1CN([C@@H](C)CO)C(=O)Cc2cc(NC(=O)Nc3ccccc3)ccc2O[C@@H]1CN(C)S(=O)(=O)c1ccc(F)cc1	56.4% (active)
COC(=O)COc1cccc2c(=O)n(CC(=O)NCc3ccccc3)ccc12	-188% [at 12.3 µM]
C[C@H]1CN([C@@H](C)CO)C(=O)c2cccc(NS(=O)(=O)c3ccc(F)cc3)c2O[C@@H]1CN(C)CC1CC1	-1.23%
C[C@H]1CCCCO[C@H](CN(C)C(=O)Nc2ccc3c(c2)OCO3)[C@@H](C)CN([C@@H](C)CO)C(=O)c2cc(NC(=O)Nc3ccccc3)ccc2O1	-15.3%
C[C@@H]1CN([C@@H](C)CO)C(=O)c2cc(C#CCc3ccccc3)cnc2O[C@@H]1CN(C)C(=O)C1CCOCC1	6.96%
CCCN(C)C[C@H]1Oc2ncc(C#CC3CCCCC3)cc2C(=O)N([C@H](C)CO)C[C@@H]1C	18.3%
O=C(NCc1ccco1)c1ccc(Cn2c(=O)c3sccc3n(Cc3ccc(F)cc3)c2=O)cc1	78.1% [at 12.3 µM] (active)
Cc1noc(C)c1NC(=O)N[C@@H]1CC[C@H](CCNC(=O)C2CCC2)O[C@@H]1CO	5.86%
CC(C)(C)NCc1cc(Br)ccc1OC1CCCC1	14.4% [at 12.3 µM]
CCCC#Cc1ccc([C@@H]2[C@@H](C#N)N(C(=O)C3CC3)[C@H]2CO)cc1	-1.11%
C[C@@H]1CN([C@H](C)CO)C(=O)c2cc(NC(=O)Nc3ccccc3)ccc2O[C@H]1CN(C)S(=O)(=O)c1ccc(F)cc1	-5.96%
O=C(c1ccccc1)N1CCC(CC2CC(c3ccc(Cl)cc3)=NO2)(C(=O)NCC2CCCCC2)CC1 (stereo not given)	-114% [at 12.3 µM]
O=C(N[C@H]1CC[C@@H](CCNS(=O)(=O)c2cccc(Cl)c2)O[C@@H]1CO)c1ccccc1	12.1%
Cc1ccc(NC(=O)NNC(=O)c2sccc2-n2cccc2)cc1	-3.39% [at 12.3 µM]
COc1ccc(C(CNC(=O)COc2ccc([N+](=O)[O-])cc2)N2CCCCC2)cc1 (stereo not given)	1.73% [at 12.3 µM]
CCCCn1c(SCC(=O)N2CCOCC2)nc2c1c(=O)n(C)c(=O)n2C	-4.99% [at 12.3 µM]
CN1CCN(S(=O)(=O)c2cccc(C(=O)N3CCc4ccccc43)c2)CC1	-15.7% [at 12.3 µM]
C[C@@H]1CCCCO[C@H](CN(C)C(=O)CCCN(C)C)[C@H](C)CN([C@H](C)CO)C(=O)c2cc(NC(=O)CCC(F)(F)F)ccc2O1	6%
COc1ccc(CNC(=O)c2ccc(-c3cccnc3)c3ccoc23)cc1OC	55.1% [at 12.3 µM] (active)
C[C@H](CO)N1C[C@H](C)[C@H](CN(C)C(=O)Nc2ccc(C(F)(F)F)cc2)OCCCC[C@H](C)Oc2ccc(NC(=O)C3CCCCC3)cc2C1=O	9.61%
C[C@H](CO)N1C[C@H](C)[C@H](CN(C)S(=O)(=O)c2ccccc2)Oc2c(NC(=O)Nc3ccccc3)cccc2C1=O	-1.17%

SMILES	inhibition
O=C(c1ccccc1)N1CCN(c2cc(-c3ccccc3)nc3cc(-c4cccc(Cl)c4)nn23)CC1	57.4% [at 12.3 µM] (active)
C[C@@H]1CN([C@@H](C)CO)C(=O)Cc2cc(NS(=O)(=O)c3ccc(F)cc3)ccc2O[C@@H]1CN(C)S(=O)(=O)c1cccs1	2.26%
CCC(=O)N[C@H]1CC[C@@H](CC(=O)NCc2cc(F)cc(F)c2)O[C@@H]1CO	-5.23%
CC(Nc1ccc([N+](=O)[O-])cc1[N+](=O)[O-])c1ccccc1 (stereo not given)	-0.676% [at 12.3 µM]
CCOC(=O)c1c(NC(=O)C2(C)Cc3ccccc3C(=O)O2)sc2c1CCCC2 (stereo not given)	14.6% [at 12.3 µM]
Cc1ccc(S(=O)(=O)Nc2ccc3c(c2)C(=O)N([C@H](C)CO)C[C@@H](C)[C@@H](CN(C)S(C)(=O)=O)OCCCC[C@@H](C)O3)cc1	-1.67%
COc1ccc([C@@H]2[C@@H]3C(=O)N(C(C)(C)C)C(=O)[C@@H]3[C@]3(Cc4ccccc4)C(=O)N(c4cccc(Br)c4)C(=O)N23)cc1	33.2% [at 12.3 µM]
Fc1ccc(-n2c(Cc3ccccc3)nnc2SCc2nc(-c3ccc(Cl)cc3)no2)cc1	79.7% [at 12.3 µM] (active)
COc1ccc(NC(=O)Nc2ccc3c(c2)C(=O)N([C@H](C)CO)C[C@H](C)[C@H](CN(C)Cc2ccncc2)OCCCC[C@H](C)O3)cc1	58.1% (active)
C/C=C/c1ccccc1[C@@H]1[C@@H](C#N)N(c2nc(CC)cs2)[C@@H]1CO	-1.66%
COc1ccc(Cl)cc1NC(=O)CN(C)C(=O)CNC(=O)C12CC3CC(CC(C3)C1)C2	-38.6% [at 12.3 µM]
Cc1cc(C(=O)N2CCC(C(=O)O)CC2)c(C(F)(F)F)o1	87.5% [at 12.3 µM] (active)
C[C@H](CO)N1C[C@H](C)[C@H](CN(C)C(=O)NC2CCCCC2)OCCCC[C@H](C)Oc2ccc(NC(=O)Nc3ccc4c(c3)OCO4)cc2C1=O	18.2%
COc1ccc(CNc2nccs2)cc1	-9.44% [at 12.3 µM]
CCOC(=O)C1=C(CCc2ccccc2)NC(=O)NC1c1ccc2ccccc2c1 (stereo not given)	6.29% [at 12.3 µM]
COc1ccccc1-c1c(C#N)c(N)nc2c1CCC2	24% [at 12.3 µM]
C[C@H](CO)N1C[C@H](C)[C@@H](CN(C)Cc2ccc(Oc3ccccc3)cc2)Oc2ccc(NS(=O)(=O)c3ccc(F)cc3)cc2CC1=O	6.63%
S=C(c1ccc(-c2ccccc2)o1)N1CCCCC1	-140% [at 12.3 µM]
Cc1ccc(-c2cn3cc(C)ccc3n2)cc1	60.5% [at 12.3 µM] (active)
C[C@@H]1CCCCO[C@H](CN(C)S(=O)(=O)c2cccs2)[C@H](C)CN([C@H](C)CO)C(=O)c2cc(NC(=O)c3ccccc3)ccc2O1	21.5%
C[C@@H]1CCCCO[C@@H](CN(C)C(=O)Nc2cccc3ccccc23)[C@H](C)CN([C@H](C)CO)C(=O)c2cc(NS(C)(=O)=O)ccc2O1	-3.83%
COC(=O)[C@H](CC(C)C)NS(=O)(=O)c1c(F)cccc1F	-17.9% [at 12.3 µM]

— PubChem BioAssay AID651610 (Broad Institute, 2012)
